{"source": "PubChem BioAssay (EPA / NIEHS)", "key": {"THRA (gene 7067) [1]": {"biological_target": "THRA (gene 7067) (UniProt P10827)", "sequence (P10827 whole entry, looked up, the tested form may be a part)": "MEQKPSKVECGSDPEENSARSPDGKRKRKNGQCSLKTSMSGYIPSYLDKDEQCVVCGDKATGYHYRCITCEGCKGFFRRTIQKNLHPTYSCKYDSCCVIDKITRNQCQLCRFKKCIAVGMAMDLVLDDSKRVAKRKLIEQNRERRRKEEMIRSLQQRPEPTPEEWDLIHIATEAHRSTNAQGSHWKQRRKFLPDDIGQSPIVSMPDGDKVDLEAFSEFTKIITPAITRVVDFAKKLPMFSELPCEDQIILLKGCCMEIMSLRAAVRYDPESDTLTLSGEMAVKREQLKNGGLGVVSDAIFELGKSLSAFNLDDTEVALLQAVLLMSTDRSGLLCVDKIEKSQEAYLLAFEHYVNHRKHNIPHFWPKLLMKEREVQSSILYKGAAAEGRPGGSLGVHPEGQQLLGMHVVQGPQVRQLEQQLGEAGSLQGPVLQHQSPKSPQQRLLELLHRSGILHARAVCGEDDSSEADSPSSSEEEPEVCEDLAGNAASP", "assay": "TOX21_TRA_COA_Antagonist_Followup_ratio: Tox21 Thyroid Hormone Receptor alpha Antagonism through Coactivator Recruitment Follow-Up Assay, Ratio (AID 2283953)", "procedure,_shortened": "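We measured antagonism of T3-type coactivator recruitment using a TR-FRET ratio (emission 520 and 495 nm) between a Tb-labelled anti-GST antibody on TRα LBD (2.5 nM) and SRC-2 peptide (200 nM). Activity was scaled between DMSO and T3 wells.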"}, "THRB (gene 7068) [2]": {"biological_target": "THRB (gene 7068) (UniProt P10828)", "sequence (P10828 whole entry, looked up, the tested form may be a part)": "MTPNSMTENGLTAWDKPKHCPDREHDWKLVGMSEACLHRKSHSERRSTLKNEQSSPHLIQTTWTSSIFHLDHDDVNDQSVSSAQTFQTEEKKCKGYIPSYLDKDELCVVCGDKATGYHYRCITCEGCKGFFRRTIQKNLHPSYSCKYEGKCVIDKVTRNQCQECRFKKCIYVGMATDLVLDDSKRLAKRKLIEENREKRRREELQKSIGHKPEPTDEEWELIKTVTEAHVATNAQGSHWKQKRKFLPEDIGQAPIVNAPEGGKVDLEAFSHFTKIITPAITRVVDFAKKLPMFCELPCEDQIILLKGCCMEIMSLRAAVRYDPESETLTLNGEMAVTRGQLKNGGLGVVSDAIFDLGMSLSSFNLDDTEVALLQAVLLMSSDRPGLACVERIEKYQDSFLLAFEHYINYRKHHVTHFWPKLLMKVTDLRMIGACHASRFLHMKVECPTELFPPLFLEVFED", "assay": "TOX21_TRB_BLA_Antagonist_Followup_ratio: Tox21 Thyroid Hormone Receptor beta Antagonism Beta-lactamase (BLA) Follow-Up Assay, Ratio (AID 2283958)", "procedure,_shortened": "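Read-out: blue/green (460:530 nm) ratio of cleaved to uncleaved CCF4-AM after 2 h at room temperature, fitted against DMSO baseline. HEK293T UAS-bla cells carrying GAL4-human TRβ LBD were exposed 18 h, 37C/5% CO2.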"}, "[3]": {"assay": "TOX21_TRB_BLA_Antagonist_Followup_viability: Viability Assessment in the Tox21 Thyroid Hormone Receptor beta Antagonism Beta-lactamase (BLA) Follow-Up Assay (AID 2283961)", "procedure,_shortened": "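HEK293T cells stably expressing GAL4-DBD/human TRβ-LBD with UAS-bla reporter, 3,000 cells/well in phenol red-free DMEM, 2% charcoal-stripped FBS. Compounds at 11 concentrations in triplicate, 18 h at 37C/5% CO2; viability by CellTiter-Glo luminescence after 30 min at room temperature.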"}, "THRB (gene 7068) [4]": {"biological_target": "THRB (gene 7068) (UniProt P10828)", "assay": "TOX21_TRB_COA_Antagonist_Followup_ratio: Tox21 Thyroid Hormone Receptor beta Antagonism through Coactivator Recruitment Follow-Up Assay, Ratio (AID 2283967)", "excerpt": "(§1) TOX21_TRb_COA_Antagonist_Followup is a secondary assay for specificity for the TOX21_TR_GH3_LUC_Agonist assay. The LanthaScreen TR-FRET TR coactivator assay kits were used to determine TR activity in a cell-free functional assay. A time-resolved fluorescence resonance energy transfer (TR-FRET) signal was indicative of coactivator (SRC-2) recruitment.TOX21_TRB_COA_Antagonist_Followup_ratio is assay component calculated in the TOX21_TRB_COA_Antagonist_Followup assay. The TR-FRET ratio of acceptor emission (ch2) to donor emission (ch1) is indicative of the resonance energy transfer to the fluorescein tag on the coactivator peptide following recruitment to the receptor.Data from the assay component TOX21_TRB_COA_Antagonist_Followup_ratio was analyzed into 1 assay endpoint. This assay endpoint, TOX21_TRB_COA_Antagonist_Followup_ratio, was analyzed in the positive analysis fitting direction relative to DMSO as the negative control and baseline of activity. Using a type of inducible reporter, loss-of-signal activity can be used to understand changes in the reporter gene as they relate to the gene THRB. Furthermore, this assay endpoint can be referred to as a primary readout, because this assay has produced multiple assay endpoints and this ratio serves a reporter gene function to understand target activity. […]"}, "[5]": {"assay": "TOX21_PR_LUC_Followup_Antagonist_viability: Viability Assessment in the Tox21 HEK293 Progesterone Receptor (PR) Antagonism Luciferase Follow-Up Assay (AID 2283940)", "excerpt": "TOX21_PR_LUC_Followup is a secondary assay for specificity for the TOX21_PR_BLA_Agonist assay. To differentiate true PR agonists from cytotoxic substances, this follow up assay is multiplexed with a cell viability assay.TOX21_PR_LUC_Followup_Antagonist_viability is an assay readout measuring cellular ATP content and detected with CellTiter-Glo Luciferase-coupled ATP quantitation.TOX21_PR_LUC_Followup_Antagonist_viability used a type of viability reporter where loss-of-signal activity can be used to understand changes in the cell viability. Furthermore, this assay endpoint can be referred to as a secondary readout, because this assay has produced multiple assay endpoints where this one serves a viability function. To generalize the intended target to other relatable targets, this assay endpoint is annotated to the cell cycle intended target family, where the subfamily is cytotoxicity.\nQuality Control Precautions: Maintain cells below 85-90% confluence in culture medium. […] Then 4 uL of ONE-Glo reagent (Promega, Madison, WI) was added to each plate using a BioRAPTR Flying Reagent Dispenser (FRD) workstation (Beckman Coulter, Indianapolis, IN, USA) and luminescence was quantified on a ViewLux (PerkinElmer, Shelton, CT) plate reader after 30 min incubation at room temperature."}, "THRA (gene 7067) [6]": {"biological_target": "THRA (gene 7067) (UniProt P10827)", "assay": "TOX21_TRA_COA_Agonist_Followup_ratio: Tox21 Thyroid Hormone Receptor alpha Agonism through Coactivator Recruitment Follow-Up Assay, Ratio (AID 2283948; active means hit-call score of the fitted dose curve at least 0.9, where 1 is the maximum; inactive means score below 0.9)", "procedure,_shortened": "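Read-out is the 520/495 nm emission ratio (ex 340 nm), scaled between DMSO-only wells as 0% and T3 wells as 100%. It reflects fluorescein-SRC-2 peptide recruitment to GST-TRα LBD detected via terbium anti-GST antibody.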"}, "THRB (gene 7068) [7]": {"biological_target": "THRB (gene 7068) (UniProt P10828)", "assay": "TOX21_TRB_BLA_Agonist_Followup_ratio: Tox21 Thyroid Hormone Receptor beta Agonism Beta-lactamase (BLA) Follow-Up Assay, Ratio (AID 2283954)", "procedure,_shortened": "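Agonist mode: compounds (11-point, triplicate) incubated 18 h with HEK293T cells carrying GAL4-DBD/human TRβ-LBD and UAS-β-lactamase. Blue/green (460/530 nm) FRET ratio read after 2 h CCF4-AM loading; CellTiter-Glo viability run in the same plates.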"}, "THRB (gene 7068) [8]": {"biological_target": "THRB (gene 7068) (UniProt P10828)", "assay": "TOX21_TRB_COA_Agonist_Followup_ratio: Tox21 Thyroid Hormone Receptor beta Agonism through Coactivator Recruitment Follow-Up Assay, Ratio (AID 2283963; active means hit-call score of the fitted dose curve at least 0.9, where 1 is the maximum; inactive means score below 0.9)", "excerpt": "as §1, with “TOX21_TRb_COA_Agonist_Followup is” for “TOX21_TRb_COA_Antagonist_Followup is”, “(SRC-2) recruitment.TOX21_TRB_COA_Agonist_Followup_ratio” for “(SRC-2) recruitment.TOX21_TRB_COA_Antagonist_Followup_ratio”, “the TOX21_TRB_COA_Agonist_Followup” for “the TOX21_TRB_COA_Antagonist_Followup”, “reporter, gain-of-signal” for “reporter, loss-of-signal”"}, "[9]": {"biological_target": "Retinoic acid receptor RXR-alpha (Homo sapiens) (UniProt P19793)", "sequence (P19793 whole entry, looked up)": "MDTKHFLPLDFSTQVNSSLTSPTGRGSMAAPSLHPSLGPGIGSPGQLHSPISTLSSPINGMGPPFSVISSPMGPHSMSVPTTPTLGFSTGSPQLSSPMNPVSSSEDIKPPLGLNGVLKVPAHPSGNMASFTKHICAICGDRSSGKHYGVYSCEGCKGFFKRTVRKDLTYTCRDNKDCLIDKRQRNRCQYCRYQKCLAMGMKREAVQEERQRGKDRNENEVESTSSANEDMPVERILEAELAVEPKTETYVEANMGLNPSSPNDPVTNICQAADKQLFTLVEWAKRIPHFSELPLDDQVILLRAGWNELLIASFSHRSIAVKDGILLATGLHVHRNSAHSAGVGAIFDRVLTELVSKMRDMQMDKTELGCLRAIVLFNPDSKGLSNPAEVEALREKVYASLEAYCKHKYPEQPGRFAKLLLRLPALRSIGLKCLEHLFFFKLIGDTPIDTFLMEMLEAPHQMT", "assay": "TOX21_TR_RXR_BLA_Agonist_Followup_ratio: Tox21 Thyroid Hormone Receptor beta Retinoid X Receptor alpha (RXRa) Agonism Beta-lactamase (BLA) Follow-Up Assay, Ratio (AID 2283968)", "procedure,_shortened": "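Read-out: blue/green (460:530 nm) FRET ratio from cleaved vs uncleaved CCF4 substrate, fitted for gain of signal relative to DMSO. Cells: HEK293T with RXRa-UAS-bla reporter; 16 h compound exposure, 11 concentrations, triplicate.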"}, "[10]": {"assay": "TOX21_TR_RXR_BLA_Agonist_Followup_viability: Viability Assessment in the Tox21 Thyroid Hormone Receptor beta Retinoid X Receptor alpha (RXRa) Agonism Beta-lactamase (BLA) Follow-Up Assay (AID 2283970)", "procedure,_shortened": "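CellTiter-Glo ATP quantitation as viability read-out in RXRa-bla HEK293T cells (2,500/well, charcoal-stripped 2% FBS medium), 16h compound incubation at 37C. Loss of signal versus DMSO taken as cytotoxicity, analyzed by bidirectional curve fitting.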"}}, "note": "Inconclusive results are not listed. The source made the active and inactive calls. How the source made its calls, unless noted: active means hit-call score of the fitted dose curve at least 0.9, where 1 is the maximum; inconclusive means response in the unintended direction; inactive means score below 0.9."}
{"compound": "C#C[C@]1(O)CC[C@H]2[C@@H]3CCC4=CC(=O)CC[C@@H]4[C@H]3CC[C@@]21C", "values": [{"measurement": "outcome", "setting": "THRA (gene 7067) [1]", "result": "inactive"}, {"measurement": "outcome", "setting": "THRB (gene 7068) [2]", "result": "inactive"}, {"measurement": "outcome", "setting": "[3]", "result": "inactive"}, {"measurement": "outcome", "setting": "THRB (gene 7068) [4]", "result": "inactive"}]}
{"compound": "C[C@@H]1C[C@H]2[C@@H]3CCC4=CC(=O)C=C[C@]4(C)[C@@]3(F)[C@@H](O)C[C@]2(C)[C@@]1(O)C(=O)COP(=O)(O)O", "values": [{"measurement": "outcome", "setting": "[5]", "result": "inactive"}]}
{"compound": "O=C(O)Cc1cc(I)c(Oc2cc(I)c(O)c(I)c2)c(I)c1", "values": [{"measurement": "AC50", "setting": "THRA (gene 7067) [6]", "result": "276 nM (active)"}, {"measurement": "AC50", "setting": "THRB (gene 7068) [7]", "result": "24.2 nM (active)"}, {"measurement": "AC50", "setting": "THRB (gene 7068) [8]", "result": "246 nM (active)"}, {"measurement": "AC50", "setting": "[9]", "result": "31500 nM (active)"}, {"measurement": "outcome", "setting": "[10]", "result": "inactive"}]}
{"compound": "CC(C)(C)c1cc(C(C)(C)C)c(O)c(C(C)(C)C)c1", "values": [{"measurement": "outcome", "setting": "THRA (gene 7067) [6]", "result": "inactive"}, {"measurement": "outcome", "setting": "THRB (gene 7068) [7]", "result": "inactive"}, {"measurement": "outcome", "setting": "THRB (gene 7068) [8]", "result": "inactive"}, {"measurement": "AC50", "setting": "[9]", "result": "59600 nM (active)"}, {"measurement": "outcome", "setting": "[10]", "result": "inactive"}]}
